High-throughput results deposited in PubChem BioAssay by several laboratories.
ALR H2O2 inh: inhibitors of human ALR sulfhydryl oxidase, primary screen, biochemical, H2O2 detection, HRP-luminol luminescence, single point; FAD-linked sulfhydryl oxidase ALR (Homo sapiens), P55789; purified ALR, DTT oxidation; inhibition, % (no concentration beside the values); 290,000 tested, 3.8% active; AID 485317, 2010;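 active = mean replicate inhibition above about 79%, with every replicate also reaching it, limit read from the data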
Target sequence (P55789 whole entry, looked up): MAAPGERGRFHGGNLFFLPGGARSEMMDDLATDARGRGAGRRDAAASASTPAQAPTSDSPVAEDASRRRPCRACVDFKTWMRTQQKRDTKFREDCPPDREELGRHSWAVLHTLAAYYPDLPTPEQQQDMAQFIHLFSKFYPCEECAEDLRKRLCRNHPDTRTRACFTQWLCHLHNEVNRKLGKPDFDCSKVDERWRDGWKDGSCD
PfM18AAP inh-1: PfM18AAP inhibitors, malaria aminopeptidase, primary screen, biochemical, QFRET, recombinant enzyme. 290,000 tested, 1.2% active. M18 aspartyl aminopeptidase (Plasmodium falciparum 3D7). H-Glu-NHMec fluorogenic cleavage. AID 1822, 2009. inhibition, % at 7.35 µM;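 active = inhibition above the campaign mean inhibition over all tested compounds plus 3 SD, cut at about 28% in these data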;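 note: 0% = plate median of test compound wells and 100% = 2 mM ZnCl2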
HIF activator: HIF pathway transcriptional activators, primary screen, cell-based, U2OS HRE-luciferase, luminescence; U2OS HRE-luciferase reporter; normalized: DMSO 0%, desferrioxamine 100%; 300,000 tested, 0.32% active; activation, % at 7.5 µM (by protocol); AID 1910, 2009;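 active = mean activation of at least 10% of the iron chelator positive control signal, with at least half of replicates also reaching 10%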
SUMO Mot1 rescue: yeast Mot1-301 growth rescue at high temperature, primary screen, SUMOylation pathway inhibitor project, S. cerevisiae, ATP luminescence, 38.5C; S. cerevisiae Mot1-301 growth rescue; percent above DMSO median, 100 means doubled; growth rescue, % at 18.8 µM; 320,000 tested, 1% active;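 active = every valid replicate shows activation above 250% relative to neutral control wells; inactive = the rest, any valid replicate at or below 250%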;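 note: OY570 slx delta 5 strain wells were the positive control but not used for scaling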
PfM18AAP inh-2: PfM18AAP inhibitors, malaria aminopeptidase, confirmation, biochemical, QFRET, recombinant enzyme, triplicate; shares compounds with PfM18AAP inh-1; H-Glu-NHMec fluorogenic cleavage; inhibition, % at 7.35 µM; 2,400 tested, 28% active;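 active = mean inhibition over replicate wells above the hit cutoff set for the earlier primary screen, cut at about 29% in these data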;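 note: 0% = median of test compound wells and 100% = 2 mM ZnCl2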
CTSL1 counter: cathepsin L1 inhibitors, retest, confirmation, counter-screen for PFM18AAP inhibitor project, biochemical, QFRET, triplicate. inhibition, % at 5.96 µM. 2,400 tested, under 10 active. shares compounds with PfM18AAP inh-1. purified cathepsin L1, Z-Leu-Arg-MCA fluorescence;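 active = average inhibition across replicates above the hit cutoff set in the earlier primary screen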;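 note: 0% = median of test compound wells and 100% = Z-Phe-Ala-diazomethylketone 1 µM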
Target sequence (P07711 whole entry, looked up): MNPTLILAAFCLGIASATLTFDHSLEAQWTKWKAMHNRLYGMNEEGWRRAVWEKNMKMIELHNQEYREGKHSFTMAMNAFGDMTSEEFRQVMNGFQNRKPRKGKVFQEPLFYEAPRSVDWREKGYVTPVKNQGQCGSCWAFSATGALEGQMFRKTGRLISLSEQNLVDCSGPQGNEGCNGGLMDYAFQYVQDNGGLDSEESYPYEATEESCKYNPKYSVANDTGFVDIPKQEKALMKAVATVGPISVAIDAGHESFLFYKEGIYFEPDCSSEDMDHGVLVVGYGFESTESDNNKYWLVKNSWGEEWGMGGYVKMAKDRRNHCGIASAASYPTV
The depositor's hits bear a star. Compounds with a hit are over-represented: about 5.3% of the library has one in this group of screens.

`Cc1ccc(S(=O)(=O)N(C)CC(=O)NNC(=O)CCC(=O)c2ccc(F)cc2)cc1` gave ALR H2O2 inh -3 and SUMO Mot1 rescue 11.
Screening CS(=O)(=O)N(CC(=O)N1CCOCC1)c1cccc(F)c1 returned ALR H2O2 inh 2, PfM18AAP inh-1 5, HIF activator 0 and SUMO Mot1 rescue 2.
CCCCNC(=S)NNC(=O)c1c(Cl)c(C)nn1C was read as ALR H2O2 inh 67, PfM18AAP inh-1 -1, HIF activator -1 and SUMO Mot1 rescue 9.
O=C(O)c1ccc(/C=N/Nc2ncc(C(F)(F)F)cc2Cl)cc1 was read as PfM18AAP inh-1 48*, HIF activator 1, SUMO Mot1 rescue -36, PfM18AAP inh-2 -25 and CTSL1 counter 7.
O=C(CN1CCN(c2ccc(O)cc2)CC1)Nc1ccc2c(c1)OCCO2 was read as ALR H2O2 inh 78*, PfM18AAP inh-1 38*, HIF activator -1, SUMO Mot1 rescue -6, PfM18AAP inh-2 -2 and CTSL1 counter 5.
CCOC(=O)c1sc2ncnc(N3CCN(C)CC3)c2c1C was read as ALR H2O2 inh 10, PfM18AAP inh-1 2, HIF activator 0 and SUMO Mot1 rescue 10.
For N#Cc1ccc(-c2ccccc2)nc1SCC(=O)c1cc2ccccc2oc1=O the results were ALR H2O2 inh -4, PfM18AAP inh-1 34*, HIF activator 1, SUMO Mot1 rescue -23, PfM18AAP inh-2 -19 and CTSL1 counter -1.
For COc1ccccc1N1CCN(CC(=O)NCC2CCCO2)CC1 (stereo not given) the results were ALR H2O2 inh 7, PfM18AAP inh-1 4, HIF activator 0 and SUMO Mot1 rescue -2.
Screening CC(C)(C)c1ccc(OCc2ccc(C(=O)N/N=C/c3ccc(O)c(O)c3)cc2)cc1 returned PfM18AAP inh-1 36*, HIF activator 3, SUMO Mot1 rescue -29, PfM18AAP inh-2 -5 and CTSL1 counter -6.
Screening CNc1nc(NN)nc(Nc2ccccc2)n1 returned ALR H2O2 inh 0, PfM18AAP inh-1 33*, HIF activator 0, SUMO Mot1 rescue 10, PfM18AAP inh-2 4 and CTSL1 counter 1.
`CC1Cc2nc(SCC(=O)N3CCOCC3)n(C)c(=O)c2S1` (stereo not given) gave ALR H2O2 inh 25, PfM18AAP inh-1 -2, HIF activator 0 and SUMO Mot1 rescue -1.
O=C(NNc1nc2c(F)cccc2s1)C1=COCCO1 was read as ALR H2O2 inh 100*, PfM18AAP inh-1 44*, HIF activator 0, PfM18AAP inh-2 11 and CTSL1 counter -1.
`CNC(=S)N(Cc1cc2cc(C)ccc2n2nnnc12)CC(C)(C)CN(C)C` gave ALR H2O2 inh 37, PfM18AAP inh-1 -9, HIF activator 1 and SUMO Mot1 rescue 10.
For CC(=O)/C(=N\Nc1ccc(C)cc1)N1CCOCC1 the results were ALR H2O2 inh 99*, PfM18AAP inh-1 55*, HIF activator 0, SUMO Mot1 rescue 272, PfM18AAP inh-2 -46 and CTSL1 counter 6.
`Cc1ccccc1C1NC(=S)NC2=C1C(=O)CC(C)(C)C2` (stereo not given) gave ALR H2O2 inh 2, PfM18AAP inh-1 -3, HIF activator 0 and SUMO Mot1 rescue -6.
CCC(=O)Nc1ccc(NC(=O)c2cccc3c(Br)cccc23)cc1 was read as ALR H2O2 inh -8, PfM18AAP inh-1 45*, HIF activator 0, SUMO Mot1 rescue 1, PfM18AAP inh-2 -30 and CTSL1 counter 1.
`COc1ccc(OC)c(Nc2c3ccccc3nc3ccccc23)c1` gave ALR H2O2 inh inconclusive, PfM18AAP inh-1 6, HIF activator 2 and SUMO Mot1 rescue 12.
`Cc1ccccc1NC(=S)Nn1cnnc1` gave ALR H2O2 inh 7, PfM18AAP inh-1 73*, HIF activator -1, SUMO Mot1 rescue -22, PfM18AAP inh-2 52* and CTSL1 counter 4.
Screening CCNC(=S)NC(=NCc1cccnc1)Nc1nc(C)cc(C)n1 returned PfM18AAP inh-1 32*, HIF activator -1, SUMO Mot1 rescue 416, PfM18AAP inh-2 -12 and CTSL1 counter -3.
O=C(O)Cn1cc(/C=N/Nc2ccc([N+](=O)[O-])cn2)c2ccccc21 was read as ALR H2O2 inh 99*, PfM18AAP inh-1 53*, HIF activator 1, SUMO Mot1 rescue 5, PfM18AAP inh-2 -20 and CTSL1 counter -1.
Screening CCCc1cc(=O)[nH]c(SCc2cccc(C)c2)n1 returned ALR H2O2 inh 0, PfM18AAP inh-1 6, HIF activator 0 and SUMO Mot1 rescue -1.
COc1cc(/C=C/C(=O)OCC(=O)Nc2nnc(-c3ccccc3)o2)cc(OC)c1OC was read as ALR H2O2 inh -7, HIF activator 0 and SUMO Mot1 rescue -10.
Screening O=C(NNc1ccc(Cl)nn1)c1ccc(Cl)cc1 returned ALR H2O2 inh 0, PfM18AAP inh-1 38*, HIF activator 0, SUMO Mot1 rescue -23, PfM18AAP inh-2 -4 and CTSL1 counter -2.
`Cc1ccc(NC(=O)COC(=O)c2nn(C)cc2Cl)cc1` gave PfM18AAP inh-1 3, HIF activator 0 and SUMO Mot1 rescue -18.
`O=C(c1ccc(Cl)cc1Cl)C1(n2cncn2)Oc2ccccc2C1O` (stereo not given) gave PfM18AAP inh-1 36*, HIF activator 0, SUMO Mot1 rescue 143, PfM18AAP inh-2 4 and CTSL1 counter -4.
`Nc1ccccc1SSc1ccccc1N` gave PfM18AAP inh-1 14, HIF activator 0 and SUMO Mot1 rescue 8.
O=C(NNc1cccc(Cl)n1)Nc1ccccc1F was read as ALR H2O2 inh 15, PfM18AAP inh-1 53*, HIF activator 1, SUMO Mot1 rescue -8, PfM18AAP inh-2 41* and CTSL1 counter 0.
`Cc1ccccc1NC(=O)c1sc2nc(N3CCOCC3)c3c(c2c1N)CCCC3` gave ALR H2O2 inh -10, PfM18AAP inh-1 41*, HIF activator 1, SUMO Mot1 rescue -2, PfM18AAP inh-2 26 and CTSL1 counter 3.
Screening O=C(CCN1C(=O)c2ccccc2C1=O)Nn1cnnc1 returned ALR H2O2 inh -8, PfM18AAP inh-1 45*, HIF activator 0, SUMO Mot1 rescue -7, PfM18AAP inh-2 46* and CTSL1 counter -3.
